Data published in PubChem BioAssay (Tox21).
“And” between values parts separate entries of the source, which are not always exact repeats. Identical values can stand only once. Records with an inconclusive call do not appear. Where a call stands in place of a potency, no number is given. More than one record can exist for a structure, and the calls need not agree. The source made the active and inactive calls. The call rests on the fitted dose curve; in most records, active means well fitted activation curve with a large enough effect in the repeat runs; inconclusive means weak or mixed curves; inactive means flat fitted curve, though single readings scatter.

assay: A CellTox Green Cytotoxicity Assay to monitor cytotoxicity in HepG2 cells - 32 hour (AID 1224883); details: CellTox Green fluorescence; series mostly up to 76.8 µM; further: nearly all actives have a fitted effect of over 50% in size
Text: National Center for Advancing Translational Sciences [NCATS]
NIH Chemical Genomics Center [NCGC]
U.S. Environmental Protection Agency [EPA]
National Institutes of Environmental Health Sciences [NIEHS]
National Toxicology Program [NTP]
Cell-based models are critical for drug discovery. Determining the natural cytotoxic effects resulting from test compounds is an essential research activity. A CellTox Green Cytotoxicity Assay to monitor cytotoxicity in real time of continues cell culture during 40 hours of the compound treatment was used to screen Tox21 10K library compounds in HepG2 cells. CellTox Green Cytotoxicity Assay is a nonlytic, homogeneous, biofluorescent method to measure cytotoxicity in cell culture after experimental manipulation. The assay system uses a proprietary asymmetric cyanine dye that is excluded from viable cells but preferentially stains the dead cell's DNA. […] Viable cells produce no appreciable increases in fluorescence. Therefore, the fluorescence signal produced by the binding interaction with dead cell DNA is proportional to cytotoxicity.
The mixture of HepG2 cell suspension and reagents were dispensed at 600cells/6 ul/well in 1536-well tissue culture treated black solid bottom plates using a Multidrop dispenser. After the assay plates were incubated at a 37 C/5% CO2 incubator for 5 hours, 23 nL of compounds dissolved in DMSO, positive and negative controls was transferred to the assay plate by a pintool work station. The plates were incubated at 37 C for 40 hours. The fluorescence intensity were measured at 0h, 8h, 16h, 24h, 32h and 40h time points using ViewLux plate reader during compound treatment.
Potency means the concentration at half of the fitted maximal effect.

SMILES | Potency
Nc1cc(Cl)cc(Cl)c1 | inactive
CNc1cnn(-c2cccc(C(F)(F)F)c2)c(=O)c1Cl | inactive
NNc1ccccc1 | inactive
CC(=O)/C=C/c1ccccc1 | inactive
CC(C)(C)C(=O)CCl | inactive
CN(C)NC(=O)CCC(=O)O | inactive
ClC(Cl)c1ccccc1 | inactive
CC(C)c1cccc(C(C)C)c1O | 43.6 µM (active) and inactive
CNC(=O)Oc1cccc2ccccc12 | inactive
FC(F)(F)c1ccc(Cl)cc1 | inactive
Cc1cccc(N)c1C | inactive
O=C/C=C/c1ccccc1 | inactive
Cl/C=C/Cl | inactive
Cl[C@H]1OCCO[C@@H]1Cl | inactive
CCOP(=S)(OCC)Oc1ccc([N+](=O)[O-])cc1 | inactive
COC(=O)Nc1cccc(OC(=O)Nc2cccc(C)c2)c1 | 49 µM (active)
CNCC(O)c1ccc(O)cc1 (stereo not given) | inactive
O=C(O)CCCc1ccc(N(CCCl)CCCl)cc1 | inactive
COS(=O)(=O)OC | inactive
OCC(O)CCl (stereo not given) | inactive

SMILES | Potency
CC(C)CCCCCCOC(=O)c1ccccc1C(=O)OCCCCCCC(C)C | inactive
O=[N+]([O-])c1ccc(Cl)c(Cl)c1 | inactive
Cc1ccc(N=C=O)cc1N=C=O | inactive
O=C(O)COc1ccccc1 | inactive
Nc1cccc(Cl)c1 | inactive
N#Cc1cccc(C#N)c1 | inactive
C=C(C)C(=O)OCC(CC)CCCC (stereo not given) | inactive
OCCCCO | inactive
CNC(=O)O/N=C/C(C)(C)S(C)=O (stereo not given) | inactive
CNC(=O)O/N=C/C(C)(C)S(C)(=O)=O | inactive
Sc1ccccc1 | inactive and 43.6 µM (active)
CCOP(=S)(OCC)Oc1cc(C)nc(C(C)C)n1 | inactive
OCc1ccco1 | inactive
CCSC(=O)N1CCCCCC1 | inactive
CNC(=O)O/N=C(\SC)C(=O)N(C)C | inactive
CCCCC(CC)C(=O)Cl (stereo not given) | inactive
CN(C)CCC#N | inactive
COc1cc(-c2ccc(N)c(OC)c2)ccc1N | inactive
O=C(O)C(Br)Br | inactive
C=CCN=C=S | inactive
